A selection: hits, their analogues and other compounds. The true share with any hit is near 0.55%.
EPAC1 antag – antagonists of human EPAC1; O95398; EPAC1 GEF assay, Rap1b-BODIPY-GDP exchange fluorescence; Potency, µM (titrated, usually from 115 µM), without a hit: at the highest dose activity change, negative = inhibition, hits mostly inhibitors; hit rate 0.14% among 360,000;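 note: plate controls were vehicle for no effect and positive control for full effect; nearly all actives have a fitted effect of over 50% in size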
EPAC2 ag – EPAC2 (human) agonism. Q8WZA2. EPAC2 activation, biochemical qHTS; response scale: 100% = 6.5 mM cAMP response. Potency, µM (top dose mostly 154 µM), inactives show top-dose activation, usual class: activators. hit rate 0.079% among 360,000. AID 720711; note: nearly all actives have a fitted effect of over 50% in size
Target sequence (Q8WZA2 whole entry, looked up): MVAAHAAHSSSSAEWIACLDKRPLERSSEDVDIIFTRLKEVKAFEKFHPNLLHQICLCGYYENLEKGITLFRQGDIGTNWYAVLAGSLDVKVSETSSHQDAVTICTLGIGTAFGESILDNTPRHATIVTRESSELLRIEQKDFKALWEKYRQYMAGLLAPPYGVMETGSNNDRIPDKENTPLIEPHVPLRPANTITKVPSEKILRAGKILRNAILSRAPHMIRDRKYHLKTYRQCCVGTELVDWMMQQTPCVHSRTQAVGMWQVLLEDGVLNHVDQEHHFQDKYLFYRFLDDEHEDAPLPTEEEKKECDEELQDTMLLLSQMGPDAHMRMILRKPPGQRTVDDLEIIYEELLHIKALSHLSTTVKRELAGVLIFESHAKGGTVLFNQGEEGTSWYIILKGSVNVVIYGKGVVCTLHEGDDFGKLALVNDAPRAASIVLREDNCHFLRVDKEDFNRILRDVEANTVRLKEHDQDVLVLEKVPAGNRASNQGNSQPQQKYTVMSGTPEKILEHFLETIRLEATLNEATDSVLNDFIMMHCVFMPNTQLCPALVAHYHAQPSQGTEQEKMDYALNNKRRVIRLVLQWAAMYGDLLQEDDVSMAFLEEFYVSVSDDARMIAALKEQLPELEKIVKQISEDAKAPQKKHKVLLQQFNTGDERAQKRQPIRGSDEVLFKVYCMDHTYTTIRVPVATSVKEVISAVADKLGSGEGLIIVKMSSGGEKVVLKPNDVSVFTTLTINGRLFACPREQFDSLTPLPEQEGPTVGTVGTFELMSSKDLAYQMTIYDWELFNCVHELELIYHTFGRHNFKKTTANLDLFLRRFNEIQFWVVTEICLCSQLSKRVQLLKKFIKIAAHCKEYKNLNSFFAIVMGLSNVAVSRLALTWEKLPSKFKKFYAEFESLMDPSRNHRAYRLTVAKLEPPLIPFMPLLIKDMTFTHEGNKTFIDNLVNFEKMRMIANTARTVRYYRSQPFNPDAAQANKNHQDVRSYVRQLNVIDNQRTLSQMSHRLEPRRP
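Fluorescence exchange assay: 100 nM EPAC2 with 250 nM RAP1B-BODIPY-GDP and 50 uM GDP; compounds tested as a concentration-titration series (qHTS). Loss of Rap1-bound BODIPY-GDP fluorescence read at 480/540 nm; data normalized to 6.5 mM cAMP.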
EPAC2 antag – blocks human EPAC2 exchange factor; Potency, µM (doses to about 114 µM), inactives show top-dose activity, negative = inhibition, most hits filed as inhibitors; hit rate 0.18% among 360,000; EPAC2 GEF exchange of Rap1B-BODIPY-GDP, fluorescence; Q8WZA2; note: % is set by controls: 0 for no effect and ±100 for the full control effect; nearly all actives have a fitted effect of over 45% in size
USP1-UAF1 inh – inhibitors of human USP1/UAF1 deubiquitinase. O94782. recombinant USP1/UAF1, Ub-Rhodamine cleavage fluorescence. Potency, µM (top dose mostly 57.1 µM), without a hit: at the highest dose activity change, negative = inhibition, most hits filed as inhibitors. hit rate 0.23% among 390,000. AID 743255; note: % is set by controls: 0 for no effect and ±100 for the full control effect; nearly all actives have a fitted effect of over 60% in size
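In this screen, compounds sit with the deubiquitinase complex (1nM) for 15 min at room temperature before Ub-Rho is added at 150nM final. Fluorescence rise is then followed for 6 reads every 60 seconds.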
EPAC1 ag – agonists of human EPAC1 | EPAC1 agonist qHTS, biochemical assay; response scale: 100% = response to 6.5 mM cAMP | Potency, µM (titrated, usually from 154 µM), inactives show at the top dose activation, most hits filed as activators | hit rate 0.073% among 360,000; note: nearly all actives have a fitted effect of over 60% in size
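Read-out is the fluorescence drop as BODIPY-GDP leaves Rap1B (480 nm excitation, 540 nm emission), recorded every 5 minutes over 30 minutes. Reactions held 100 nM EPAC1, 250 nM Rap1B–BODIPY-GDP and 50 uM GDP, with 6.5 mM cAMP setting full activation.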
GLP1R cytotox – cytotoxic in the GLP-1 receptor inverse agonist counter-screen; Potency, µM (top dose mostly 38.3 µM), for inactives: at the top dose activity change, negative = inhibition, hits mostly inhibitors; HEK293 cAMP-luciferase reporter cells, luminescence, 24 h; hit rate 0.13% among 410,000; AID 624418;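 note: loss of luciferase light is scored as toxicity; % is set by controls: 0 for no effect and ±100 for the full control effect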
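To flag toxic compounds, the library was rerun on cells for 24 hr at 37 deg C and 5% CO2. Viability-linked luminescence was captured 12 min after adding luciferase detection reagent.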
Starred values were filed as active, the others as inactive; ! = not active in a repeat; [ ] = dose if it differs, or a comment. Calls come from the whole dose curve; as a rule, active = well fitted curve in the direction sought with a large enough effect; inconclusive = small, poorly fitted or top-dose-only effect, or another doubt; inactive = no such curve, though single readings can be large; an effect the other way counts as inactive or inconclusive. Potency is the fitted concentration of half-maximal effect.

How did COc1ccc(-n2ncc(C(=O)Nc3cccc(C(F)(F)F)c3)c2C2CCN(C(=O)OC(C)(C)C)CC2)cc1 do in these assays?
USP1-UAF1 inh: -4%; GLP1R cytotox: 2%

What do the screens show for `COc1ccc(NC(=O)c2ccco2)cc1NC(=O)c1cc(Br)ccc1Cl`?
USP1-UAF1 inh: -22%; GLP1R cytotox: -1%

How did CCc1cccc2cc3c(N)c(C(=O)Nc4ccc(S(=O)(=O)N5CCCC5)cc4)sc3nc12 do in these assays?
EPAC1 antag: 50µM*; EPAC2 ag: -100%; EPAC2 antag: 56µM*; USP1-UAF1 inh: 220%; EPAC1 ag: -324%; GLP1R cytotox: 23%

Results for CN(C)c1ccc(N=Nc2nc3ccccc3n2C)cc1 ?
EPAC1 antag: -15%; EPAC2 ag: -37%; EPAC2 antag: -14%; USP1-UAF1 inh: -24%; EPAC1 ag: -5%; GLP1R cytotox: 5µM*

How did Cc1ccnc2c1ccc1ccccc12 do in these assays?
EPAC1 antag: 5%; EPAC2 ag: 11%; EPAC2 antag: -9%; USP1-UAF1 inh: -11%; EPAC1 ag: 7%; GLP1R cytotox: 5%

How did COC(=O)c1ccccc1NC1=C/C(=N\S(=O)(=O)c2ccc(C(=O)O)cc2)c2ccccc2C1=O do in these assays?
EPAC1 antag: 40µM*; EPAC2 ag: 13%; EPAC2 antag: inconclusive; USP1-UAF1 inh: 13µM*; EPAC1 ag: 6%; GLP1R cytotox: inconclusive

How did CC1CCCCC1NC(=O)COC(=O)c1c2c(nc3ccccc13)/C(=C\c1ccco1)CC2 (centres undefined) do in these assays?
EPAC1 antag: 35µM*; EPAC2 ag: -16%; EPAC2 antag: -2%; USP1-UAF1 inh: inconclusive; EPAC1 ag: -27%; GLP1R cytotox: -32%

How did O=C1C(Nc2ccccc2)=C/C(=N/S(=O)(=O)c2cccs2)c2ccccc21 do in these assays?
EPAC1 antag: -3%; EPAC2 ag: 11%; EPAC2 antag: -32%; USP1-UAF1 inh: 2.5µM*; EPAC1 ag: -3%; GLP1R cytotox: 4.5µM*

What do the screens show for `COc1ccc(C(=O)/C=C2/C(=O)Nc3ccccc32)cc1`?
EPAC1 antag: 3%; EPAC2 ag: 14%; EPAC2 antag: 1%; USP1-UAF1 inh: -16%; EPAC1 ag: 8%; GLP1R cytotox: inconclusive

Results for Cc1oc2c(cc(NS(=O)(=O)c3ccc(C(C)C)cc3)c3ccccc32)c1C(=O)O ?
EPAC1 antag: -25%; EPAC2 ag: inconclusive; EPAC2 antag: -3%; USP1-UAF1 inh: 28µM*!; EPAC1 ag: -3%; GLP1R cytotox: 2%

Results for CCOc1ccccc1NC(=O)CSc1nccn1Cc1ccc(F)cc1 ?
USP1-UAF1 inh: -15%; GLP1R cytotox: -6%

Results for O=C(Nc1nc2ccc(Cl)cc2s1)C1CCCO1 (centres undefined) ?
EPAC1 antag: 5%; EPAC2 ag: 7.9µM*; EPAC2 antag: -4%; USP1-UAF1 inh: -24%; EPAC1 ag: -6%; GLP1R cytotox: -4%

Results for CCOC(=O)C1=C(C)N=c2s/c(=C\c3ccc(C(=O)O)cc3)c(=O)n2C1c1ccc(OC)cc1OC (centres undefined) ?
EPAC1 antag: inconclusive; EPAC2 ag: -6%; EPAC2 antag: inconclusive; USP1-UAF1 inh: -23%; EPAC1 ag: 2%; GLP1R cytotox: inconclusive

Results for CCOC(=O)c1c2c(n(-c3ccc(OC)cc3)c1C)C(=O)C(=O)c1ccccc1-2 ?
EPAC1 antag: 56µM*; EPAC2 ag: 22%; EPAC2 antag: inconclusive; USP1-UAF1 inh: 1.8µM*; EPAC1 ag: 8%; GLP1R cytotox: 3.2µM*

How did Cc1ccc(C(=O)NNc2cc(N3CCCC3)nc(N3CCCC3)n2)cc1 do in these assays?
EPAC1 antag: 0%; EPAC2 ag: 9%; EPAC2 antag: -1%; USP1-UAF1 inh: 14µM*; EPAC1 ag: 0%; GLP1R cytotox: -35%

Results for Cc1ccc(NC(=S)Nc2ccccn2)c(C)c1 ?
EPAC1 antag: -29%; EPAC2 ag: 10%; EPAC2 antag: -12%; USP1-UAF1 inh: 2%; EPAC1 ag: 5%; GLP1R cytotox: 5µM*

What do the screens show for `COc1cc(/C=C2/C(=O)NN(c3ccc(Cl)c(Cl)c3)C2=O)cc([N+](=O)[O-])c1O`?
EPAC1 antag: inconclusive; EPAC2 ag: -4%; EPAC2 antag: -26%; USP1-UAF1 inh: inconclusive; EPAC1 ag: 0%; GLP1R cytotox: -30%

How did N/C(CCS(=O)(=O)c1ccc(Cl)cc1)=N\OC(=O)c1ccc(Cl)cc1 do in these assays?
EPAC1 antag: -5%; EPAC2 ag: 6%; EPAC2 antag: 19%; USP1-UAF1 inh: -17%; EPAC1 ag: -7%; GLP1R cytotox: 3%

How did O=[N+]([O-])c1ccc(COc2cccc(CNc3ccc(F)cc3)c2)cc1 do in these assays?
EPAC1 antag: -23%; EPAC2 ag: 10%; EPAC2 antag: -2%; USP1-UAF1 inh: -11%; EPAC1 ag: 4%; GLP1R cytotox: -2%

What do the screens show for `Cc1cc2nc3c(=O)n(C4CCCCC4)c(=O)[nH]c3nc2cc1N`?
EPAC1 antag: 237%; EPAC2 ag: inconclusive; EPAC2 antag: 40%; USP1-UAF1 inh: inconclusive; EPAC1 ag: 112µM*; GLP1R cytotox: 394%

What do the screens show for `CCc1cccc(NC(=O)COC(=O)/C=C/c2cccs2)c1`?
EPAC1 antag: -15%; EPAC2 ag: -2%; EPAC2 antag: 4%; USP1-UAF1 inh: -23%; EPAC1 ag: 112µM*; GLP1R cytotox: 17%

Results for C=CCOC(=O)C1=C(C)NC(C)=C(C(=O)OCC=C)C1c1ccco1 ?
EPAC1 antag: -14%; EPAC2 ag: 2%; EPAC2 antag: 45µM*; USP1-UAF1 inh: -8%; EPAC1 ag: 0%; GLP1R cytotox: 7%

What do the screens show for `Cn1cc(/C=C2\SC(=S)N(NC(=O)c3ccccc3Cl)C2=O)c2ccccc21`?
EPAC1 antag: 68%; EPAC2 ag: inconclusive; EPAC2 antag: 23%; USP1-UAF1 inh: inconclusive; EPAC1 ag: 100µM*; GLP1R cytotox: 20%

How did CCN(CC)c1ccc2c(C)c(Cl)c(=O)oc2c1 do in these assays?
EPAC1 antag: -18%; EPAC2 ag: 4%; EPAC2 antag: inconclusive; USP1-UAF1 inh: -7%; EPAC1 ag: 6%; GLP1R cytotox: inactive

What do the screens show for `Cn1c(Cl)nc2ccccc21`?
EPAC1 antag: 3%; EPAC2 ag: 5%; EPAC2 antag: -2%; USP1-UAF1 inh: -3%; EPAC1 ag: 10%; GLP1R cytotox: -11%

Results for CCN1C(=O)C(=CC=CN(C)c2ccccc2)SC1=S ?
EPAC1 antag: 35%; EPAC2 ag: 89µM*; EPAC2 antag: -3%; USP1-UAF1 inh: inconclusive; EPAC1 ag: inconclusive; GLP1R cytotox: -3%

Results for Cc1nc(N/N=C/c2ccccn2)sc1C ?
EPAC1 antag: 1%; EPAC2 ag: 4%; EPAC2 antag: -3%; USP1-UAF1 inh: -7%; EPAC1 ag: 4%; GLP1R cytotox: 3.5µM*
